PubChem BioAssay (NCI)
This is part of a sample that, as a whole, favours compounds with a hit. Of some 83,000 tested, about 20% had one in any assay.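 Compound tested at a single concentration for 48 hours in 96-well plates; a percent growth value below 10 was scored as active.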 A number with no mark means an inactive call. Active and inactive are the calls of the source.

Key:
Experiment in all cases: NCI-60 one-dose screen, 48 h (100 = growth as untreated, 0 = no growth, -100 = all killed)
Conditions in all cases: 10 µM unless noted
NCI-H23 lung = system: NCI-H23 lung
NCI-H322M lung = system: NCI-H322M lung
HOP-62 NSCLC = system: HOP-62 NSCLC
NCI-H460 lung = system: NCI-H460 lung
HOP-92 NSCLC = system: HOP-92 NSCLC
NCI-H522 lung = system: NCI-H522 lung
A549/ATCC NSCLC = system: A549/ATCC NSCLC
786-0 renal = system: 786-0 renal
COLO 205 colon = system: COLO 205 colon
DU-145 prostate = system: DU-145 prostate
K-562 leukemia = system: K-562 leukemia
MALME-3M melanoma = system: MALME-3M melanoma
MDA-MB-231 breast = system: MDA-MB-231 breast
RXF 393 renal = system: RXF 393 renal
SF-268 CNS = system: SF-268 CNS
SF-295 CNS = system: SF-295 CNS
SF-539 CNS = system: SF-539 CNS
UACC-257 melanoma = system: UACC-257 melanoma
M14 melanoma = system: M14 melanoma

SMILES | growth (NCI-H23 lung) | growth (NCI-H322M lung) | growth (HOP-62 NSCLC) | growth (NCI-H460 lung) | growth (HOP-92 NSCLC) | growth (NCI-H522 lung) | growth (A549/ATCC NSCLC) | growth (786-0 renal) | growth (COLO 205 colon) | growth (DU-145 prostate) | growth (K-562 leukemia) | growth (MALME-3M melanoma) | growth (MDA-MB-231 breast) | growth (RXF 393 renal) | growth (SF-268 CNS) | growth (SF-295 CNS) | growth (SF-539 CNS) | growth (UACC-257 melanoma) | growth (M14 melanoma)
CCCCCCCCCc1ccc(OCCOCCOCCOCCOCCOCCOCCOCCOCCO)cc1 | 7.69% (active) | 57.3% | 128% | 11.2% | -9.71% (active) | -9.88% (active) | 17.3% | 27.4% | 109% | 31.5% | 10.5% | -10.2% (active) | -38.1% (active) | 29% | 28.1% | 0.0887% (active) | 29% | -25.2% (active) | -11.3% (active)
C#CCOc1cccc(Nc2ncnc3ccc(NC(=O)C=C)cc23)c1 | 65.4% | 2% (active) | 58.4% | 81.2% | 14.7% | 15.9% | 34.2% | 35.2% | 68.4% | 24.1% | 46% | 60.8% | 54% | 2.49% (active) | 40.2% | 66.2% | 32.1% | 54.9% | 51.4%
O=S(=O)(Nc1ccc(F)cc1F)c1ccc(-c2cnc(C3CC3)o2)cc1 | 38% | 47.4% | 39.7% | 16.3% | 44.4% | 13.4% | 41.5% | 44% | 16.2% | 40.7% | 18.2% | 34.8% | 53% | -1.92% (active) | 44.6% | 30.7% | 1.19% (active) | 64% | 4.25% (active)
COc1ccccc1N1CCCCC1 | 102% | 108% | 90.4% | 109% | 104% | 93.8% | 101% | 95.8% | 113% | 110% | 93.5% | 94.6% | 99.9% | 133% | 108% | 98.9% | 94.3% | 108% | 101%
O=C1/C(=C/c2ccc([N+](=O)[O-])cc2)COc2ccc(O)cc21 | 96.6% | 91.9% | 104% | 97.9% | 110% | 62.2% | 97.1% | 81.9% | 92.9% | 92.6% | 11.2% | 96.1% | 80.8% | 98.9% | 84% | 98.6% | 94.5% | 106% | 88.2%
COc1ccc2[nH]c(C(=O)N3CCN(C(=O)OCc4ccc5c(Cl)cc(Cl)c(O)c5n4)CC3)cc2c1 | -85.8% (active) | 29.1% | -61.5% (active) | -58.9% (active) | -65.4% (active) | -70.8% (active) | -68% (active) | -91.7% (active) | -81.6% (active) | -88.6% (active) | 4.22% (active) | -94.4% (active) | -82.2% (active) | -92.9% (active) | -91.1% (active) | 34% | -99.3% (active) | -43.2% (active) | -66.4% (active)
COc1cc(/C=C2/C=C(c3ccccc3)N(CCc3ccc(S(N)(=O)=O)cc3)C2=O)cc(OC)c1OC | 103% | 100% | 94% | 105% | 41.9% | 81.3% | 86.4% | 85.5% | 108% | 109% | 93.6% | 84.2% | 96.8% | 96.1% | 107% | 99.2% | 101% | 84% | 89.8%
O=C(Nc1nc2ccc(C(=O)N3CCN(/C=C/c4ccccc4)CC3)cc2s1)c1ccc(NCCc2ccccc2)c([N+](=O)[O-])c1 | 51% | 82.8% | 58.4% | 16.5% | 51.8% | 48.3% | 55.2% | 69.7% | 18.5% | 70.7% | -18.7% (active) | -0.217% (active) | 66% | 53.2% | 63.2% | 45.7% | 71.7% | 37.3% | 12.9%
